Consider 98 compounds from PubChem BioAssay AID2013 (Sanford-Burnham Center for Chemical Genomics, 2009).

Screen size: about 290,000 compounds; about 370 (0.13%) were called active. The list comes from a sample in which actives are over-represented; it also holds similar structures and randomly drawn compounds. Results with a measured potency or affinity are listed apart. A number with no mark means an inactive call.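 The calls were made as follows: active = spots per cell inhibited over 60%, with over 100 cells counted and total cytoplasm intensity under 500,000; inconclusive = wells with under 100 cells, flagged as likely toxic; inactive = the rest.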

Sequence of G-protein coupled receptor 55 (Homo sapiens) (Q9Y2T6 whole entry, looked up): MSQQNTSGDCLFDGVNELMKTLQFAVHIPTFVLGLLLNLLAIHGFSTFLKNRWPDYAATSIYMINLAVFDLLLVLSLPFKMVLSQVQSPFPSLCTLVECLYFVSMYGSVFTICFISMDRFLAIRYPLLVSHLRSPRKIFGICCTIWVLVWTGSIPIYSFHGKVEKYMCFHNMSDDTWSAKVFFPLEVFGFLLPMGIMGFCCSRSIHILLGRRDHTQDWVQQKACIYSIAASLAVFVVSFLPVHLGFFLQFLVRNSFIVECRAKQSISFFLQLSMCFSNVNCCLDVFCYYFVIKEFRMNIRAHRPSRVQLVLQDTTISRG

The test addresses G-protein coupled receptor 55 (Homo sapiens) (UniProt Q9Y2T6). The test is described as follows: inhibition of LPI-stimulated GPR55 beta-arrestin translocation – imaging, U2OS, beta-arrestin-GFP, LPI agonist, primary screen (AID 2013).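 Also: U2OS cells stably carrying GPR55 and arrestin-GFP stimulated by 5 µM LPI near EC80; imaged beta-arrestin-GFP aggregate spots per cell after agonist stimulation; plate controls were LPI-stimulated DMSO wells for no effect and DMSO wells without LPI for full effect.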 The settings on record: LPI antagonism, at 10 µM, stronger effect = higher value.
`COc1cccc(-n2c(=O)c3sccc3n(CC(=O)NC3CCCCC3)c2=O)c1`: the inhibition is -10.7%.

In the case of `CCc1nnc(NS(=O)(=O)c2ccc(NC(=S)NC(=O)/C=C/c3ccc(OC)cc3)cc2)s1`, the inhibition was 10.6%. On to `COc1cc(S(=O)(=O)N2CCC(C(N)=O)CC2)c(C)cc1C`, for which the inhibition is -8.6%. `Clc1cccc(-c2cc3nc4c(c(N5CCN(c6cnccn6)CC5)n3n2)CCCC4)c1`: the inhibition is -5.5%. Turning to `Cc1ccc(C)c(NC(=O)NNC(=O)CCc2ccccc2)c1`, the inhibition is 11%. `CC(=O)N1c2ccccc2CCc2ccc(N)cc21`: the inhibition is 8%. For `CCC(C)n1c(SCC(=O)NC(=O)c2cccn2C)nc2ccccc2c1=O` (stereo not drawn), the inhibition was 99.6% (active). With `CCn1c(=N)c(C(=O)OC)cc2c(=O)n3ccccc3nc21`, the inhibition was -3.4%. Next, `Cc1ccc(-c2noc(CCC(=O)N(C)c3ccccc3C)n2)cc1`: -2.6%; `Oc1ccc(-c2c(-c3ccsc3)sc3ccccc23)cc1`: 6.5%.

As to `Cc1ccc(OC(=O)c2ccc(N3CCOCC3)c([N+](=O)[O-])c2)cc1`, the inhibition was 2.8%. In the case of `CCCCCCOC(=O)c1ccc(NC(=O)c2cc(OC)c(OC)c(OC)c2Br)cc1`, the inhibition was -0.3%. `CCC1(C)CC(=O)N(c2ccc(F)c(Cl)c2)C(=O)C1`: the inhibition is 0.3%. On to `Cc1nn2c(N3CCOCC3)cc(C(C)(C)C)nc2c1-c1ccc(Cl)cc1`, for which the inhibition is -7.5%. As to `COc1cc(NC(=O)c2cnn3c(C(F)F)cc(C4CC4)nc23)c(OC)cc1Cl`, the inhibition is 14.7%. Regarding `C=CCN1C(=O)SC(Cc2cccc(OC)c2O)C1=O` (stereo not drawn), the inhibition is -4.5%. Consider `NC(=O)c1ccc[n+](CC(=O)c2ccc(Br)cc2)c1`, for which the inhibition was 9.5%. `Clc1cccc(-c2cc3nc4c(c(N5CCNCC5)n3n2)CCCC4)c1`: the inhibition is 90.4% (active). For the compound `COc1ccc(-c2c(-c3ccc(OCC(=O)NN)cc3O)n[nH]c2C)cc1`, the inhibition was -11.9%. Take `COc1ccc([N+](=O)[O-])cc1N(CC(=O)NCCC1=CCCCC1)S(C)(=O)=O`: the inhibition was 0.4%.

`O=C(N/C=C/c1ccc(Cl)cc1)NCc1ccc(Cl)cc1`: the inhibition was 9%. Under `CC(=O)c1ccc(NC(=O)COc2ccccc2C(=O)Nc2ccc(C)cn2)cc1` stands 10%; under `CCN(CC(O)CON=C1c2ccccc2-c2ccccc21)S(=O)(=O)c1ccc(C)cc1` (stereo not drawn), 89.1% (active); under `Cc1ccc(C(=O)NC2CCN(CC(=O)Nc3c(C)cc(C)cc3C)CC2)cc1`, 3.2%.

With `CCOC(=O)N1CCN(C(=O)C2CCC(CNS(=O)(=O)c3ccccc3)CC2)CC1` (stereo not drawn), the inhibition was 14.3%. Under `Cc1ccc(S(=O)(=O)N2CCN(c3nc(C(C)C)c4c(c3C#N)CC(C)(C)OC4)CC2)cc1` stands 2.3%. With `CN(C(=O)c1ccccc1OCc1ccc(Cl)cc1)c1ccccc1`, the inhibition was 4.2%. In the case of `Cc1nc(N2CCN(C(=O)c3cccs3)CC2)c2c3c(sc2n1)CCCC3`, the inhibition is 36.3%. In the case of `O=C(N/N=C/c1cccn1-c1ccc([N+](=O)[O-])cc1)C(O)c1ccccc1` (stereo not drawn), the inhibition is 16.8%. Consider `COc1cccc(Nc2cc(C)c3ccccc3n2)c1`, for which the inhibition was 6.5%.

As for `COc1ccc(OC)c(-c2csc(N(CC3CCCO3)C(=O)C3CCCCC3)n2)c1` (stereo not drawn), the inhibition was 82.9% (active). Next, `COc1ccc(S(=O)(=O)NN(C)C)cc1N(C)S(=O)(=O)c1ccc(Cl)cc1`: 9.7%. As to `COc1cc(/C=C(\C#N)C(N)=O)ccc1OS(=O)(=O)c1ccc(C)cc1`, the inhibition is 28.6%.

On to `CCOc1ccc(NC(=O)CN(C)S(=O)(=O)c2ccc3c(c2)CCC(=O)N3)cc1`, for which the inhibition was -0.4%. `CC(C)(C)N(Cc1cc2ccccc2[nH]c1=O)C(=O)c1cccc([N+](=O)[O-])c1`: the inhibition is -1.2%. Consider `CC(C)(C)n1nnnc1C(c1cccs1)N(Cc1cccnc1)CC1CCCO1` (stereo not drawn), for which the inhibition is 4.3%. For the compound `CC(C)(C)c1nn(-c2ccccc2)c2[nH]c(=O)c(CNCc3ccco3)cc12`, the inhibition is 39.5%.

With `CC1(c2cc([N+](=O)[O-])cc([N+](=O)[O-])c2)CC(C)(C)N(C(=O)c2ccccc2)c2ccccc21` (stereo not drawn), the inhibition was -0.2%. On to `N=c1c(C(=O)NC2CCCC2)cc2c(=O)n3ccccc3nc2n1C1CCCC1`, for which the inhibition is 8.6%. For the compound `CCCCNC(=O)N1c2ccccc2CC1C` (stereo not drawn), the inhibition was 7.4%. Next, `O=[N+]([O-])c1c(Nc2ccccc2O)cc(Cl)c2nonc12`: -4%. `C#CCNC(=O)C1=C[C@@H](c2csc3ccccc23)[C@H](CCCO)[C@@H](OCC)O1`: the inhibition is 14.1%.

Turning to `O=C(NC12CC3CC(CC(C3)C1)C2)c1ccc(Br)o1`, the inhibition is 13%. Under `Cc1ccc(-c2csc(N(CCCN3CCOCC3)C(=O)c3ccco3)n2)cc1` stands 21.7%; under `COc1ccc(CCNC2=NCC(C)S2)cc1` (stereo not drawn), 6.5%. `O=S(=O)(Nc1ccc(Cc2ccncc2)cc1)c1ccc(Cl)cc1`: the inhibition is -2.3%.

With `O=C1C(Cc2ccc(Br)cc2)SC(=Nc2ccccc2)N1c1ccccc1` (stereo not drawn), the inhibition was 7.8%. As for `O=C(O)c1ccc(NC(=S)NC(=O)c2cccc(COc3ccccc3)c2)cc1`, the inhibition is -20.3%. With `Cc1ccc(Nc2cc(C)nc(NCc3ccccc3)n2)cc1`, the inhibition is 26.1%.

For `CCC(C)c1ccc(S(=O)(=O)N2CCN(S(=O)(=O)c3ccc(NC(C)=O)cc3)CC2)cc1` (stereo not drawn), the inhibition was 6.4%. As to `COc1cc(C2c3c(oc4ccc(C)cc4c3=O)C(=O)N2c2cc(C)ccn2)cc(OC)c1OC` (stereo not drawn), the inhibition is 17.6%.

On to `CC(c1ccccc1C(O)(c1ccccc1)c1ccccc1)N(C)C` (stereo not drawn), for which the inhibition was 6.4%. Regarding `CC(C(=O)Nc1ccc(S(=O)(=O)N2CCOCC2)cc1)N(c1ccccc1)S(C)(=O)=O` (stereo not drawn), the inhibition is 2.6%.

Consider `COc1ccc2cc(C(=O)CS(=O)(=O)c3ccccc3)c(=O)oc2c1`, for which the inhibition was -4.7%. As for `CCCCN(C(=O)CCCc1nc2ccccc2c(=O)[nH]1)c1c(N)n(CCCC)c(=O)[nH]c1=O`, the inhibition is 21.5%. `COCCN=C1N[C@@H](c2cccc(C(F)(F)F)c2)C(C(=O)OC)=C(C)N1Cc1ccccc1`: the inhibition is 31.8%. On to `CCNc1nc2nc3ccc(C)cn3c(=O)c2cc1C(=O)NCC1CCCO1` (stereo not drawn), for which the inhibition is 7.3%.

Regarding `CCOc1ccc(/C=N/n2c(-c3ccccc3)n[nH]c2=S)cc1`, the inhibition is -1.8%. Next, `Clc1nc(CN2CCCCC2)nc2sc3c(c12)CCC3`: 5.2%. With `COc1ccc(-c2csc(N(CC3CCCO3)C(=O)c3ccccc3)n2)cc1` (stereo not drawn), the inhibition was 0.7%. As for `CCC(=O)N1c2ccc(S(=O)(=O)NCCc3ccc(OC)c(OC)c3)cc2CC1C` (stereo not drawn), the inhibition was -31.8%. For the compound `CCN1CCN(C(c2cccc(OC)c2OC)c2nnnn2Cc2ccco2)CC1` (stereo not drawn), the inhibition is -6.5%. Next, `CCN1C(=O)N(CC)C(O)(c2ccccc2)C1(O)c1ccccc1` (stereo not drawn): 14.2%; `CN1CCN(CCCNC(=O)c2ccc(/C=C3\Sc4ccccc4N(Cc4ccc(F)cc4)C3=O)cc2)CC1`: 6.1%. As for `Cc1cc(C)c(Nc2cc(S(=O)(=O)O)c(N)c3c2C(=O)c2ccccc2C3=O)c(C)c1`, the inhibition is 66.8% (active). As for `Cc1c(CN2CCN(CC(C)(C)C)C(CCO)C2)[nH]c2ccccc12` (stereo not drawn), the inhibition was 7.5%.

With `CCOC(=O)N1CCC(=NNC(=O)Cn2ccc(C(F)(F)F)n2)CC1`, the inhibition was -11.4%. On to `N#Cc1c(Cl)nc(SCc2ccccc2)nc1-c1ccccc1`, for which the inhibition was -1.5%. On to `O=C1NC(=S)N/C1=C/c1cc2c(cc1[N+](=O)[O-])OCO2`, for which the inhibition was 4.7%. On to `CC(C)CCN(Cc1ccco1)S(=O)(=O)c1ccc(-c2ccc(=O)[nH]n2)s1`, for which the inhibition was 12.8%. Next, `O=C(Nc1ccccc1Cl)c1ccccc1`: 3.2%; `NC(=NC(=O)c1ccccc1)N1CCN(C(c2ccccc2)c2ccccc2)CC1`: 22.5%; `O=C(N1CCOCC1)C1(c2ccc(Cl)cc2)CCCC1`: 44.4%.

As to `O=C(OCc1nnc(-c2ccccc2)o1)C12CC3CC(CC(Br)(C3)C1)C2`, the inhibition is 0.4%. Take `CCSc1nnc(-c2cccs2)o1`: the inhibition is -4.1%.

Take `N#C/C(=C\c1ccc(N2CCOCC2)o1)C(=O)Nc1ccc(O)cc1`: the inhibition was -2.9%. As for `CCOC(=O)c1cn(CC2CC2)c2cc(F)c(F)cc2c1=O`, the inhibition was -1.8%.

Regarding `O=[N+]([O-])c1ccc(C2CNC(c3ccccc3)O2)cc1` (stereo not drawn), the inhibition is 7.3%. With `c1ccc2c(-c3ccncc3)c[nH]c2c1`, the inhibition is -22.9%. Consider `Cc1cc(/C=N/Nc2ccc([N+](=O)[O-])cn2)c(C)n1-c1ccccc1`, for which the inhibition is 13.4%. Turning to `CCOC(=O)C1=C(C)NC(C)=C(C(=O)OCC)C1c1ccc(C)o1`, the inhibition was 10.1%. With `Cc1ccc(-n2ncc3c2CC(C)(C)CC3NC(=O)C2CCOCC2)cc1` (stereo not drawn), the inhibition is 9.6%. With `CC(=O)NC1=NN(C(C)=O)C2(S1)C(=O)N(C(C)=O)c1ccc(C)cc12` (stereo not drawn), the inhibition is 7.7%.

In the case of `NC(=O)c1sc2nnc(-c3ccccc3)c(-c3ccccc3)c2c1N`, the inhibition is 21.8%.

In the case of `Cc1nc(C(Cl)(Cl)Cl)nc2[nH]ccc(=O)c12`, the inhibition was 4.1%. As to `O=C(CC12CC3CC(CC(C3)C1)C2)Nc1ccc(C(=O)O)cc1`, the inhibition is -2.4%. As to `COCCNC(=O)c1ccccc1NC(=O)CN(c1ccc2c(c1)OCO2)S(C)(=O)=O`, the inhibition was 6.3%. As to `Cc1cc(C(F)(F)F)nc(-n2cc(-c3ccccc3)nn2)n1`, the inhibition was 7.4%. As to `O=C(c1ccco1)N1N=C(c2cccs2)CC1c1ccccc1O` (stereo not drawn), the inhibition was 39.4%. Under `O=C(NCc1ccccn1)c1ccc2nc(C3CCCCC3)oc2c1` stands -4.5%. For `O=C(/C=C/c1ccco1)Nc1ccccc1N1CCOCC1`, the inhibition is 10.8%. In the case of `Cc1cc(=O)oc2cc(OCC(=O)N3CCN(c4ccccc4)CC3)c(Cl)cc12`, the inhibition is 6.4%. `CCCCNC(=O)CN1C(=O)C(CC)Oc2ccc(Cl)cc21` (stereo not drawn): the inhibition was 2.3%. Next, `Cc1[nH]nc2c1/C(=N/O)CC(c1ccccc1)C2` (stereo not drawn): -5.5%; `COC(=O)c1c(-c2ccccc2)csc1N`: 1.1%; `N=c1c2c(ncn1Cc1ccco1)Oc1c(ccc3ccccc13)C2c1ccccc1` (stereo not drawn): 65.9% (active). With `Cc1ccccc1C(=O)Nc1ccc(S(=O)(=O)Nc2onc(C)c2C)cc1`, the inhibition is 6.6%.

Turning to `COc1ccc2c(c1)[nH]c1c(N3CCSCC3)ncnc12`, the inhibition was -7.3%.
